According to PubChem BioAssay (NCI):
The panel holds about 83,000 compounds, 20% with a hit somewhere; the sample as a whole holds those more often.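 Results are percent growth after 48 hours of single-concentration exposure. 100 means growth as in untreated cells, lower positive values show inhibition; negative values down to -100 show cell death.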 Unmarked numbers belong to inactive results. Calls of active or inactive are those of the source.

What follows are compounds tested on NCI-H460 lung (assay: NCI-60 one-dose screen, 48 h (100 = growth as untreated, 0 = no growth, -100 = all killed)). Settings: 10 µM unless noted.
Protocol: Growth inhibition of the NCI-H460 human Non-Small Cell Lung tumor cell line is measured as a screen for anti-cancer activity. Cells are grown in 96 well plates and exposed to the test compound for 48 hours. Compounds are tested at a single concentration, which is 10^-5 M for most compounds. The reported endpoint is percent growth (GI% or GIPRCNT), where numbers from 0 - 100% represent growth inhibition, and numbers from -100% - 0 represent cell death. For example, a value of 40 represents 60% growth inhibition. A value of 0 means no net growth occurred over the course of the experiment. A value of -40 indicates 40% of cells at the beginning of the experiment died by the end of the experiment. A value of -100 means all cells are dead at the end of the experiment.
NCI-60 Human Tumor Cell Lines Screen was performed using the standard one-dose NCI protocol, which is described in more detail at https://dtp.cancer.gov/discovery_development/nci-60/default.htm.
Compounds with GIPRCNT values below 10 were considered active. Activity score was based on GIPRCNT using the following formula: […]
Score is 0 for GIPRCNT values of 100 or above, 50 for GIPRCNT values of 0, and 100 for GIPRCNT values of -100.

| SMILES | growth |
| --- | --- |
| O=C(Cc1nc2cc(Cl)c(Cl)cc2nc1CC(=O)c1ccccc1)c1ccccc1 | 73.4% |
| CC(C)=CCCC(C)C1=C(O)C(=O)C(C)=CC1=O (stereo not given) | 124% |
| O=C(c1ccccc1)C(Br)[N+](=O)[O-] (stereo not given) | 101% |
| COc1cc(/C=C/c2ccnc3ccccc23)cc(OC)c1OC | 22.4% |
| O=S(=O)(O)c1cnccn1 | 123% |
| CCc1cnc2ccccc2c1/C=C/c1ccc(N(C)C)cc1 | 30.8% |
| Nc1ccc(-c2ccc(N)c(S(=O)(=O)O)c2)cc1S(=O)(=O)O | 117% |
| O=C1c2ccccc2Cc2cccc(Cl)c21 | 117% |
| S=C=Nc1ccc(N2CCOCC2)cc1 | 99.8% |
| COC(=O)c1nc(=S)[nH]c(C(=O)OC)c1C(=O)c1ccc(Cl)c(Cl)c1 | 111% |
| CCCCOS(=O)(=O)c1ccccc1 | 115% |
| CC1(C)OCC(COC(c2ccccc2)(c2ccccc2)c2ccccc2)O1 (stereo not given) | 104% |
| CCOC(=O)C1=NN(c2ccccc2)C(=O)/C1=C\N1C(=O)/C(=C/c2cccc(O)c2)SC1=S | 103% |
| Cc1oc2c(C)c3oc(=O)cc(C)c3cc2c1CCl | 91.8% |
| CC(C)(C)c1ccc(CCO)cc1 | 109% |
| O=C1C=CC(=O)N1C1CCCCCCCCCCC1 | 106% |
| CN(C)CCN(C)CC(C)(C)C(=O)/C=C/c1ccc(Cl)c(Cl)c1 | -72.8% [100 µM] (active) |
| CCCCCCCCCCCC(=O)OC(C)C(=O)NCCCC (stereo not given) | 105% |
| S=C(S)OCN1CCOCC1 | 90.3% |
| CCNc1nnnn1CC | 106% |

| SMILES | growth |
| --- | --- |
| CCCN(CCC)C(=O)c1ccc(C)cc1 | 99.8% |
| O=Nc1ccc2ccccc2c1O | 97.5% |
| O=[N+]([O-])/C(=C/c1ccccc1)c1ccccc1 | 102% |
| O=C(c1ccccc1)c1ccc(O)c2ncccc12 | 13.7% |
| Oc1ccc(Cl)cc1C(c1cc(Cl)ccc1O)C(Cl)(Cl)Cl | -12% (active) |
| CC1(C)N=c2cc3c(cc2N1c1ccc(Cl)cc1)=Nc1ccccc1N3c1ccc(Cl)cc1 | 46.5% |
| CC(C)(C)c1ccc(O)c(Br)c1 | 95.6% |
| CCOC(=O)/C(=C\c1ccc2ccccc2c1)P(=O)(OCC)OCC | 20% |
| Cc1c(O)ccc(SC#N)c1C | 99.5% |
| CCCCCCCCCCCC1N=C(N)N=C(N)N1c1cccc(Br)c1 (stereo not given) | -58.4% (active) |
| CCSc1nc2ccccc2o1 | 103% |
| COC(=O)c1cc([N+](=O)[O-])cc([N+](=O)[O-])c1Cl | 102% |
| N#CCc1cccc2ccccc12 | 108% |
| CCOC(=O)NC(/C=C/c1ccccc1)NC(=O)OCC | 108% |
| COC1=CC(=O)c2c(O)c3c(c(O)c2C1=O)CC(C)(O)OC3 (stereo not given) | 4.74% (active) |
| CC1=CC(=O)C=CC1(C)C(Cl)(Cl)Cl (stereo not given) | 104% |
| COc1cc(NC(=O)C2=C(C)NC(C)=C(C(=O)Nc3cc(OC)c(Cl)cc3OC)C2c2cccc([N+](=O)[O-])c2)c(OC)cc1Cl | 36.8% |
| COc1ccc(NC(=O)/C(=C/N2C(=O)/C(=C/c3ccc(OC)c(OC)c3)NC2=S)C(C)=O)cc1 | 65.6% |
| Cc1cc(C(=O)c2ccc(Cl)cc2)ccc1O | 106% |
| Oc1ccc2ccccc2c1N=Nc1ccccn1 | 17.4% |
